47 compounds from PMC4552634, “A New Set of Chemical Starting Points with Plasmodium falciparum Transmission-Blocking Potential for Antimalarial Drug Discovery” (PLoS ONE, 2015) can be followed below.

About 3,200 (25%) of roughly 13,000 compounds showed an effect of 50% or more. This is one part of the list.

The assay has as its system P. falciparum stage V gametocytes. The arrangement: BacTiter-Glo ATP luminescence viability of purified stage V gametocytes in 384-well plates, per cent inhibition versus DMSO. Particulars: 48 h, 5 µM; inhibitor.
In the case of `CS(=O)(=O)CCNCc1nc(-c2ccc3c(Nc4ccc(F)c(O)c4)ccnc3c2)cs1` [TCMDC-138437], the “% Inhibition” value is -66.48%. Under `CN(C)CCNC(=O)c1cc2c(-c3ccc(Cl)cc3)nn(C)c2s1` [TCMDC-123580] stands -36.25%; under `Cc1cc2c(cc1C(F)(F)F)N(C(=O)Nc1ccc(C(=O)NC3CCN(Cc4ccccc4)C3)cc1)CC2` (stereo not drawn) [TCMDC-139871], 23.78%.

`CN(c1ccc(NC(=O)Nc2cccc(Cl)c2)cc1)c1ccnc(N)n1` [TCMDC-138782]: the “% Inhibition” value was 0.5988%. The same measure for `CCN(CC)Cc1cc(Nc2c3ccc(Cl)cc3nc3cccc(OC)c23)ccc1O` [TCMDC-139222]: 106.6%; for `COc1ccc(Nc2nccc(N3CCC(NC(=O)Nc4ccc5c(c4)OCO5)C3)n2)cc1` (centres unmarked) [TCMDC-133617]: -60.34%.

On to `CNC(=O)c1ccc2[nH]cc(C3CCN(CC4CCC(NC(=O)/C=C/c5ccccc5Cl)CC4)CC3)c2c1` (stereo not drawn) [TCMDC-139978], for which the “% Inhibition” value is given as -4.902%. Turning to `CC(Cc1ccc(CN2CCN(Cc3ccccc3)CC2)cc1)NCC(O)c1cccc(C(F)(F)F)c1` (centres unmarked) [TCMDC-131534], the “% Inhibition” value is given as 42.03%. The same measure for `COc1ccc2ncc(Cl)c(CCN3CCC(NCc4ccc5c(n4)NC(=O)CO5)CC3)c2c1` [TCMDC-141808]: -9.673%. For the compound `CC(CN(C)C)C(=O)Nc1ccc(-c2ccc(-c3nc4ccc(C(F)(F)F)cc4[nH]3)cc2)cc1` (stereo not drawn) [TCMDC-137113], the “% Inhibition” value was -54.47%. The same measure for `Cc1ccc(CCOCCCCCNCC(O)c2cc(Cl)c(N)c(Cl)c2)cc1` (stereo not drawn) [TCMDC-132077]: 0.6115%. On to `Cn1c(/C=C/C(=O)NC2CCC(CCN3CCc4ccc(C#N)cc4CC3)CC2)cc2ccccc21` (stereo not drawn) [TCMDC-139683], for which the “% Inhibition” value was -68.7%. The same measure for `CCn1cc(-c2cc(C(=O)Nc3ccc(OC)cc3C)c3ccccc3n2)c(C)n1` [TCMDC-124457]: 71.47%; for `CC1(C)N=C(N)N=C(N)N1OCCCOc1cc(Cl)c(Cl)cc1Cl` [TCMDC-137301]: -2.55%. Under `C=CCN(C(=O)c1ccc(Cl)c([N+](=O)[O-])c1)c1nc(-c2ccccc2)cs1` [TCMDC-124436] stands 137%; under `COc1ccc(CNC2Cc3ccccc3C2)cc1-c1ccc(S(=O)(=O)NCCN2CCCC2)s1` [TCMDC-132258], 106.2%. Under `CN(c1ccc2c(c1)nc(NCc1ccc(F)cc1)n2C)c1ccnc(Nc2ccc(CS(C)(=O)=O)cc2)n1` [TCMDC-138747] stands 36.21%.

Regarding `O=C(Nc1ccc(N2CCN(c3ncccc3C(F)(F)F)CC2)nc1)c1cccs1` [TCMDC-125784], the “% Inhibition” value was 10.79%. For `CCn1c2ccccc2c2cc(Cc3cnc(N)nc3N)ccc21` [TCMDC-131929], the “% Inhibition” value stood at 0.5194%. The same measure for `COCCNCc1nc(-c2ccc3c(Nc4ccc(F)c(O)c4)ccnc3c2)cs1` [TCMDC-138411]: 27.64%; for `CC(C)CNCc1ccc(-c2ccc(CN(C(=O)NCCc3ccccc3)C3CCN(Cc4ccccc4)CC3)cc2)cc1` [TCMDC-140623]: 92.24%; for `COc1ccc2c(c1)c(C1CCN(CCCCNC(=O)c3ccc(-c4ccc(C(F)(F)F)cc4)cc3)CC1)cn2C(C)C` [TCMDC-138801]: 16.06%. The same measure for `Cc1ccc(OCC2CCN(c3ncc(C(=O)NCCCN4CCCC4=O)cc3Cl)CC2)cc1` [TCMDC-134056]: 53.1%; for `NC(=O)c1cc(-c2ccccc2)cc2c(C3CCC(NCc4ccccc4)C3)c[nH]c12` (centres unmarked) [TCMDC-136335]: 119.1%. The same measure for `O=C(/C=C/c1ccc(Cl)c(Cl)c1)NCCCCCN1CCC(NC(=O)Nc2ccc3c(c2)OCO3)CC1` [TCMDC-135718]: -35.92%; for `O=C(/C=C/c1ccc(Cl)c(Cl)c1)NCCC(CN1CCC(c2c[nH]c3ccccc23)CC1)c1ccccc1` (stereo not drawn) [TCMDC-139621]: 20.48%; for `Cc1nnnn1-c1ccc(C(=O)N2CCC3(CC2)CN(Cc2ccc(Cl)c(Cl)c2)C(=O)O3)cc1` [TCMDC-141691]: -63.06%.

As for `CC(C)(C)c1ccc(CN2CCC(CNC(=O)c3cc(-c4ccccc4C(F)(F)F)cs3)C2)cc1` (centres unmarked) [TCMDC-134441], the “% Inhibition” value is listed as 105.6%.

`COc1ccc2c(=O)ccn(CCN3CCC(NCc4ccc5c(n4)NC(=O)CS5)CC3)c2c1` [TCMDC-141809]: the “% Inhibition” value was -63.52%.

For `COCCSc1nc2scc(C)c2c(=O)n1Cc1cccc(OC)c1` [TCMDC-134420], the “% Inhibition” value is given as 25.73%.

`Cc1ccc(Nc2nc(N/N=C/c3ccccc3[N+](=O)[O-])nc(Nc3ccc([N+](=O)[O-])cc3)n2)cc1C` [TCMDC-124207]: the “% Inhibition” value was determined as 32.01%. The same measure for `C=CCOc1ccc2ccccc2c1CNCCCCCCNCc1c(OCC=C)ccc2ccccc12` [TCMDC-137340]: 119.9%. The same measure for `Cc1ccc2c(C3=CCN(CCCCC4(C)C(=O)Nc5ccccc54)CC3)c(C)[nH]c2c1` (stereo not drawn) [TCMDC-141006]: -63.83%; for `Cc1ccc(CNC(=O)[C@H](CC(C)C)Nc2cc(C)nc(NCC3CCCCC3)n2)cc1` [TCMDC-134918]: -23.99%. The same measure for `CC1(C)N=C(N)N=C(N)N1c1cc(Cl)c(Cl)cc1Cl` [TCMDC-124503]: -35.38%.

In the case of `CS(=O)(=O)CCNCc1nc(-c2ccc3c(Nc4ccc(Oc5ccccn5)cc4)ccnc3c2)cs1` [TCMDC-138438], the “% Inhibition” value came out at -37.4%. The same measure for `Cc1cc2nc(-c3ccc(C(=O)NCc4cccc(C(F)(F)F)c4)cc3)[nH]c2cc1C` [TCMDC-140431]: -14.71%; for `CC(C)Cn1ccc2c3c(N)nc(N)nc3ccc21` [TCMDC-137997]: 21%. Under `Cc1ccccc1C1CCN(c2ncc(C(=O)NC3CC3)cc2Cl)CC1` [TCMDC-134609] stands 14.1%; under `O=C(Nc1ccc(-c2csc(-c3nc4ccccc4[nH]3)c2)cc1)Nc1ccc(Cl)c(Cl)c1` [TCMDC-133271], -42.33%; under `CCN(CC)CCOc1c(Cl)cc(Cl)cc1CNCCCNc1cc(=O)c2ccccc2[nH]1` [TCMDC-139684], 26.89%.

As to `Cc1[nH]c(C)c(-c2ccc(OCc3ccccc3)cc2)c(=O)c1Br` [TCMDC-138901], the “% Inhibition” value was 61.61%. Under `O=C(c1cccc(COc2ccc3c(c2)CCN(C2CCCC2)CC3)c1)N1CCN(c2ccncc2)CC1` [TCMDC-134128] stands 76.76%; under `O=C(NCCCCN1CCC(C(c2ccccc2)c2ccccc2)CC1)c1ccc(NC(=O)c2ccc(Cl)cc2)cc1` [TCMDC-138332], -3.792%; under `CCCCOc1cc(C)nc2ccc(NC(=O)COCC(=O)Nc3ccc4nc(C)cc(OCCCC)c4c3)cc12` [TCMDC-140149], -34.05%. The same measure for `CCCCCn1c(Sc2ccc(C#N)c([N+](=O)[O-])c2)nnc1-c1cccc(Cl)c1` [TCMDC-135593]: -8.18%; for `CCCC[C@H](NC(=O)OC(C)(C)C)C(=O)Nc1ccc(Cc2ccc(NC(=O)[C@H](CCCC)NC(=O)OC(C)(C)C)cc2)cc1` [TCMDC-131870]: -71.66%.

As a reminder, the % Inhibition is the drop in the measured response relative to a control, in per cent.
